# In PubChem BioAssay AID1159580 (chemical genetic matrix, 2015):
# The campaign covered roughly 5,500 compounds. About 2,000 (36%) were called active. About 18% were inconclusive and are not listed. The list shows a part of the results. A number with no mark means an inactive call. No stated cut-off is given here; in the data, active means normalized growth mostly below about 0.91 (no sharp cut-off); inconclusive means no clear call, values can overlap the other calls; inactive means mostly above about 0.92.
# Test: chemical genetic growth profiling, strain panel (AID 1159580);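 further: tested at 20 µM; growth read once vehicle control cultures reached saturation at 30 °C; 1 = growth at the plate median or of vehicle wells; lower values mean less growth of the strain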
# Details: growth OD
smiles,measurement,setting,value
COc1ccc(C(c2ccc(OC)cc2)C(Cl)(Cl)Cl)cc1,normalized growth,"S. cerevisiae deletion strains, locus YJR043C, strain POL32, hits give low values",0.987
same,normalized growth,"S. cerevisiae deletion strains, locus YJR075W, strain HOC1, hits give low values",1.01
same,normalized growth,"S. cerevisiae deletion strains, locus YKL009W, strain mrt4, hits give low values",0.949
same,normalized growth,"S. cerevisiae deletion strains, locus YKL068W, hits give low values",0.995
same,normalized growth,"S. cerevisiae deletion strains, locus YKL085W, strain MDH1 (second series), hits give low values",0.999
same,normalized growth,"S. cerevisiae deletion strains, locus YKL085W, strain MDH1, hits give low values",0.999
same,normalized growth,"S. cerevisiae deletion strains, locus YKL160W, strain elf1, hits give low values",1
same,normalized growth,"S. cerevisiae deletion strains, locus YKL190W, strain CNB1, hits give low values",1.01
same,normalized growth,"S. cerevisiae deletion strains, locus YKR001C, strain vps1, hits give low values",0.966
same,normalized growth,"S. cerevisiae deletion strains, locus YKR026C, strain gcn3, hits give low values",1.01
same,normalized growth,"S. cerevisiae deletion strains, locus YKR091W, strain srl3, hits give low values",1.02
same,normalized growth,"S. cerevisiae deletion strains, locus YLL001W, strain dnm1, hits give low values",1.01
same,normalized growth,"S. cerevisiae deletion strains, locus YLL026W, hits give low values",1.02
same,normalized growth,"S. cerevisiae deletion strains, locus YLL041C, strain sdh2, hits give low values",1.02
same,normalized growth,"S. cerevisiae deletion strains, locus YLR027C, strain aat2, hits give low values",1.02
same,normalized growth,"S. cerevisiae deletion strains, locus YLR039C, strain RIC1, hits give low values",1.01
same,normalized growth,"S. cerevisiae deletion strains, locus YLR058C, strain SHM2, hits give low values",0.994
same,normalized growth,"S. cerevisiae deletion strains, locus YLR102C, strain apc9, hits give low values",0.99
same,normalized growth,"S. cerevisiae deletion strains, locus YLR221C, strain rsa3, hits give low values",0.981
same,normalized growth,"S. cerevisiae deletion strains, locus YLR258W, strain gsy2, hits give low values",1.01
same,normalized growth,"S. cerevisiae deletion strains, locus YLR262C, strain YPT6 (second series), hits give low values",0.856 (active)
same,normalized growth,"S. cerevisiae deletion strains, locus YLR262C, strain YPT6, hits give low values",1.03
same,normalized growth,"S. cerevisiae deletion strains, locus YLR268W, strain sec22, hits give low values",0.997
same,normalized growth,"S. cerevisiae deletion strains, locus YLR320W, strain mms22, hits give low values",0.963
same,normalized growth,"S. cerevisiae deletion strains, locus YLR330W, strain CHS5, hits give low values",0.998
same,normalized growth,"S. cerevisiae deletion strains, locus YLR342W, strain FKS1 (second series), hits give low values",0.975
same,normalized growth,"S. cerevisiae deletion strains, locus YLR342W, strain FKS1, hits give low values",1.01
same,normalized growth,"S. cerevisiae deletion strains, locus YLR357W, strain rsc2, hits give low values",1.03
same,normalized growth,"S. cerevisiae deletion strains, locus YLR370C, strain arc18, hits give low values",1.01
same,normalized growth,"S. cerevisiae deletion strains, locus YLR371W, strain rom2, hits give low values",0.972
same,normalized growth,"S. cerevisiae deletion strains, locus YLR384C, strain iki3, hits give low values",0.996
same,normalized growth,"S. cerevisiae deletion strains, locus YLR418C, strain cdc73, hits give low values",0.993
same,normalized growth,"S. cerevisiae deletion strains, locus YML016C, strain PPZ1, hits give low values",0.993
same,normalized growth,"S. cerevisiae deletion strains, locus YML032C, strain rad52, hits give low values",0.975
same,normalized growth,"S. cerevisiae deletion strains, locus YML120C, strain ndi1, hits give low values",1.02
same,normalized growth,"S. cerevisiae deletion strains, locus YML124C, strain tub3, hits give low values",0.983
same,normalized growth,"S. cerevisiae deletion strains, locus YMR058W, strain fet3, hits give low values",1.01
same,normalized growth,"S. cerevisiae deletion strains, locus YMR078C, strain ctf18, hits give low values",0.988
same,normalized growth,"S. cerevisiae deletion strains, locus YMR125W, strain sto1, hits give low values",1
same,normalized growth,"S. cerevisiae deletion strains, locus YMR129W, hits give low values",1.01
same,normalized growth,"S. cerevisiae deletion strains, locus YMR205C, strain PFK2, hits give low values",0.985
same,normalized growth,"S. cerevisiae deletion strains, locus YMR223W, strain ubp8, hits give low values",0.966
same,normalized growth,"S. cerevisiae deletion strains, locus YMR231W, strain pep5, hits give low values",1
same,normalized growth,"S. cerevisiae deletion strains, locus YMR263W, strain SAP30, hits give low values",1.01
same,normalized growth,"S. cerevisiae deletion strains, locus YMR307W, strain GAS1, hits give low values",0.892
same,normalized growth,"S. cerevisiae deletion strains, locus YNL067W, strain RPL9B, hits give low values",0.999
same,normalized growth,"S. cerevisiae deletion strains, locus YNL071W, strain lat1, hits give low values",0.999
same,normalized growth,"S. cerevisiae deletion strains, locus YNL128W, strain TEP1, hits give low values",0.992
same,normalized growth,"S. cerevisiae deletion strains, locus YNL153C, strain GIM3, hits give low values",0.998
same,normalized growth,"S. cerevisiae deletion strains, locus YNL209W, strain ssb2, hits give low values",1
same,normalized growth,"S. cerevisiae deletion strains, locus YNL233W, strain BNI4, hits give low values",1
same,normalized growth,"S. cerevisiae deletion strains, locus YNL248C, strain rpa49, hits give low values",1.01
same,normalized growth,"S. cerevisiae deletion strains, locus YNL250W, strain rad50, hits give low values",0.992
same,normalized growth,"S. cerevisiae deletion strains, locus YNL271C, strain bni1, hits give low values",0.988
same,normalized growth,"S. cerevisiae deletion strains, locus YNL298W, strain CLA4, hits give low values",0.977
same,normalized growth,"S. cerevisiae deletion strains, locus YNL307C, strain MCK1, hits give low values",0.964
same,normalized growth,"S. cerevisiae deletion strains, locus YNL322C, strain KRE1 (second series), hits give low values",0.985
same,normalized growth,"S. cerevisiae deletion strains, locus YNL322C, strain KRE1, hits give low values",1.01
same,normalized growth,"S. cerevisiae deletion strains, locus YNR049C, strain mso1, hits give low values",1.01
same,normalized growth,"S. cerevisiae deletion strains, locus YNR052C, strain pop2, hits give low values",0.96
same,normalized growth,"S. cerevisiae deletion strains, locus YOL006C, strain TOP1, hits give low values",1.02
same,normalized growth,"S. cerevisiae deletion strains, locus YOL012C, strain htz1",0.957
same,normalized growth,"S. cerevisiae deletion strains, locus YOL147C, strain pex11, hits give low values",0.985
same,normalized growth,"S. cerevisiae deletion strains, locus YOR001W, strain rrp6, hits give low values",0.987
same,normalized growth,"S. cerevisiae deletion strains, locus YOR061W, strain CKA2, hits give low values",1.01
same,normalized growth,"S. cerevisiae deletion strains, locus YOR069W, strain VPS5, hits give low values",0.992
same,normalized growth,"S. cerevisiae deletion strains, locus YOR070C, strain gyp1, hits give low values",1.02
same,normalized growth,"S. cerevisiae deletion strains, locus YOR080W, strain dia2, hits give low values",1.01
same,normalized growth,"S. cerevisiae deletion strains, locus YOR083W, strain WHI5, hits give low values",1
same,normalized growth,"S. cerevisiae deletion strains, locus YOR106W, strain vam3, hits give low values",0.967
same,normalized growth,"S. cerevisiae deletion strains, locus YOR136W, strain idh2, hits give low values",0.972
same,normalized growth,"S. cerevisiae deletion strains, locus YOR144C, strain elg1, hits give low values",0.982
same,normalized growth,"S. cerevisiae deletion strains, locus YOR184W, strain ser1, hits give low values",0.962
same,normalized growth,"S. cerevisiae deletion strains, locus YOR265W, strain rbl2, hits give low values",1.01
same,normalized growth,"S. cerevisiae deletion strains, locus YOR270C, strain vph1, hits give low values",0.982
same,normalized growth,"S. cerevisiae deletion strains, locus YOR290C, strain snf2, hits give low values",0.984
same,normalized growth,"S. cerevisiae deletion strains, locus YOR316C, strain cot1, hits give low values",0.995
same,normalized growth,"S. cerevisiae deletion strains, locus YPL051W, strain arl3, hits give low values",0.978
same,normalized growth,"S. cerevisiae deletion strains, locus YPL055C, strain LGE1, hits give low values",0.996
same,normalized growth,"S. cerevisiae deletion strains, locus YPL078C, strain atp4, hits give low values",1.02
same,normalized growth,"S. cerevisiae deletion strains, locus YPL106C, strain sse1, hits give low values",1.06
same,normalized growth,"S. cerevisiae deletion strains, locus YPL240C, strain hsp82, hits give low values",1.01
same,normalized growth,"S. cerevisiae deletion strains, locus YPL241C, strain CIN2, hits give low values",1
same,normalized growth,"S. cerevisiae deletion strains, locus YPR119W, strain clb2, hits give low values",0.998
same,normalized growth,"S. cerevisiae deletion strains, locus YPR141C, strain kar3, hits give low values",0.994
same,normalized growth,"S. cerevisiae deletion strains, locus YPR163C, strain tif3, hits give low values",0.97
same,normalized growth,"S. cerevisiae deletion strains, locus YPR167C, strain met16, hits give low values",0.991
same,normalized growth,"S. cerevisiae deletion strains, strain wtn01, hits give low values",1
same,normalized growth,"S. cerevisiae strains, strain wild type, hits give low values",1
